# Mtb hypoxia rep – inhibitors of hypoxia-regulated fluorescent reporter in Mycobacterium tuberculosis | M. tuberculosis hypoxia-regulated fluorescent reporter, fluorescence | 300,000 compounds, 0.1% hits | fluorescence inhibition, % (concentration not given with the values); in the data active = fluorescence inhibition mostly above about 23%, no sharp cut-off; inactive = mostly below about 17%
# ugtP null kill – growth inhibition of S. aureus ugtP deletion strain | S. aureus RN4220 ugtP deletion, OD600 growth, 16 h | growth inhibition, % (concentration not given with the values) | 330,000 compounds, 0.54% hits; in the data active = growth inhibition above about 68%
# PfHsp40 yeast – compounds rescuing yeast from Plasmodium falciparum HSP40 toxicity; S. cerevisiae expressing PfHsp40, growth rescue, ATP luminescence; growth rescue, % at 12.5 µM; 340,000 compounds, 0.68% hits; AID 504582; in the data active = growth rescue above about 28%, passing the limit was not always enough;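 also: yeast W303a lacking pdr1 and pdr3 grown in galactose medium; growth measured after three days at 30 °C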
# Sa RN4220 lethal – kills Staphylococcus aureus RN4220. S. aureus RN4220 growth, OD600, 16 h. inhibition, % (no concentration beside the values). 330,000 compounds, 0.33% hits; in the data active = inhibition above about 85%
# BH1578 lux ind – induces V. cholerae light production without autoinducers; 350,000 compounds, 0.16% hits; AID 588436; activation, % at 18.7 µM; V. cholerae BH1578 lux reporter, luminescence, 6 h; in the data active = activation mostly above about 9.7%, no sharp cut-off
# CCHF vOTU inh – blocks the CCHF virus ovarian tumor domain protease; CCHFV vOTU protease, Pep-AMC fluorescence; inhibition, % at 11.5 µM; 370,000 compounds, 0.55% hits; in the data active = inhibition above about 30%
# Hits are given with their value; n = inactive; x = no result given. Most compounds without a hit are left out; they make up all but 1.7% or so of the library.
SMILES,Mtb hypoxia rep,ugtP null kill,PfHsp40 yeast,Sa RN4220 lethal,BH1578 lux ind,CCHF vOTU inh
O=C(NNc1ccc(O)cc1)c1ccc(Br)cc1,n,91,n,n,n,n
Cc1ccc(O)c(C(=O)CC(=O)c2ccc(C(C)(C)C)cc2)c1,n,100,n,99,n,n
CCOc1ccc(-n2c(C)cc(C(=O)NS(=O)(=O)c3ccc(C)cc3)c2C)cc1,n,92.2,n,n,n,n
CN1CC2C3C(=O)N(Cc4ccccc4)C(=O)C3[C@](Cc3ccccc3)(C1=O)N2C(=O)c1ccc(Br)cc1 (stereo not given in full),n,n,x,n,x,x
Cc1ccc(-n2c(C)cc(C(=O)NS(=O)(=O)c3ccc(C)cc3)c2C)cc1,n,98.2,n,n,n,n
C=C1CCN(C(C(=O)NCc2ccco2)C(C)C)S(=O)(=O)c2ccccc21 (stereo not given),n,n,x,n,x,x
CCCCn1nc(NC(=O)c2cccs2)c2cc3cc(OC)ccc3nc21,x,n,n,n,n,n
Brc1cc2c(cc1C1OCCO1)OCO2,n,n,n,n,n,n
CCC(C)c1ccc(NC(=S)NCc2ccccc2OC)cc1 (stereo not given),n,n,84,n,n,n
COc1cccc(CNC(=O)COc2ccc(C(=O)c3ccccc3)cc2)c1,n,n,499.3,n,n,n
COc1ccc(/C=C/C(=O)NC2CC3CCC2C3)cc1 (stereo not given),n,n,n,n,n,n
CC(=O)N1CCN(c2ccc(NC(=O)c3ccc([N+](=O)[O-])cc3Cl)cc2)CC1,n,n,n,n,n,n
Cc1coc2c(C)c3oc(=O)cc(-c4ccccc4)c3cc12,x,n,n,n,n,n
CCC(NC(=O)c1ccc2c(c1)c(C)c(C)n2Cc1ccc(-c2ccccc2C#N)cc1)c1ccccc1 (stereo not given),x,x,x,x,x,n
COc1ccc(CNC(=S)NN=C(C)c2ccccc2)cc1,n,n,x,n,x,x
CN(C)S(=O)(=O)c1cccc(NC(=O)COC(=O)c2ccc([N+](=O)[O-])o2)c1,n,n,n,n,n,n
Cc1cccc(NC(=O)COC(=O)c2ccc([N+](=O)[O-])o2)c1C,n,n,53,n,n,n
CCN1C(=O)/C(=C\N(C)C)c2ccccc21,n,n,41.2,n,x,n
O=C(NN=Cc1ccco1)c1ccccn1,n,n,x,n,x,x
O=C(NCc1nc2ccccc2[nH]1)C1=CC(C2CC2)CC(OCc2ccc(CO)cc2)O1 (stereo not given),n,n,x,n,x,x
CSCCC(NC(=O)c1ccccc1Br)C(=O)NNC(=O)c1ccncc1 (stereo not given),27,n,n,n,n,n
Cn1c(=O)n(C)c2cc(C=NNC(=O)c3cccc(Br)c3)ccc21,n,n,x,n,x,x
CCc1cc(-c2[nH]ncc2-c2ccc([N+](=O)[O-])cc2)c(O)cc1OC,n,n,360,n,n,x
O=C(NCc1cccnc1)c1c(O)c2cccc3c2n(c1=O)CCC3,n,n,60.1,n,n,n
O=C(COC(=O)c1ccc([N+](=O)[O-])o1)NCc1ccc2c(c1)OCO2,n,n,168,n,n,n
SMILES,Mtb hypoxia rep,ugtP null kill,PfHsp40 yeast,Sa RN4220 lethal,BH1578 lux ind,CCHF vOTU inh
FC(F)(F)c1cc(CCN2C(=S)NC[C@@H]2Cc2ccccc2)cc(C(F)(F)F)c1,x,x,48,x,n,n
CC(C)(C)c1ccc(Cn2nnc3c(=O)[nH]c(C4CCN(C(=O)Cc5cccs5)CC4)nc32)cc1,n,n,n,n,n,n
Cc1ccc(O)c(C(=O)CC(=O)c2ccccc2Cl)c1,n,99,n,100,n,n
O=[N+]([O-])c1ccccc1/C=N/Nc1nnc(-c2ccccc2)c(-c2ccccc2)n1,x,x,42,x,n,n
O=C(N/N=C/c1cc(Br)cc(Cl)c1O)c1ccc2c(c1)OCO2,x,x,257.3,x,n,n
O=C(c1ccccc1F)N1CCN(S(=O)(=O)c2ccc3ccccc3c2)CC1,n,n,30,n,n,n
O=C(CN1CCCC1)N/N=C/c1c(O)ccc2ccccc12,x,x,52.5,x,n,n
CC1=NNC(=O)C1CC(=O)NN=C/C=C/c1ccccc1 (stereo not given),n,n,x,n,x,x
CC=CC(=O)Nc1cccc(C2=NOC3(C2)CC(C(N)=O)N(C(=O)c2cc([N+](=O)[O-])cc([N+](=O)[O-])c2)C3)c1 (stereo not given),40.1,n,x,n,x,x
c1ccc(Nc2cccc(Nc3ccccc3)n2)cc1,x,n,54,n,n,n
Cc1ccsc1C=CC1=NCCCN1C,n,n,x,n,x,x
CCCCCCCCCCOC(=O)Cn1c(COc2cccc(C)c2)[n+](C)c2ccccc21,x,x,213,x,n,n
COc1ccc(-c2cn[nH]c2-c2ccc(OCc3ccc([N+](=O)[O-])cc3)cc2O)cc1OC,n,n,n,n,n,n
